Measurements: PubChem BioAssay (NCI)
Several values for one entry are separate records, joined by “and”; a condition that tells them apart may be missing. Identical values can stand only once. This is part of a sample that, as a whole, favours compounds with a hit. Of some 83,000 tested, about 20% had one in any assay.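 How to read the values: 0–100, growth inhibition (40 = 60% inhibited); 0, no net growth; -100 to 0, cell death (-40 = 40% of starting cells died; -100 = all dead).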 Unmarked numbers belong to inactive results. Activity calls are given as the source filed them. Rule for the calls: active = growth percent below 10; inactive = the rest.

System: MDA-MB-468 breast
Test: NCI-60 one-dose screen, 48 h (100 = growth as untreated, 0 = no growth, -100 = all killed)
Conditions: 10 µM unless noted

Row | Structure (SMILES) | growth
1 | Clc1ccc(-c2csc(N/N=C/c3nc4ccccc4n3C3CC3)n2)cc1 | 90.1%
2 | COc1ccc(-c2cc(-c3nnc(SCC(=O)Nc4ccc(C(C)=O)cc4)n3-c3ccccc3)c3ccccc3n2)cc1OC | 111%
3 | COc1cc(/C=C(/C)C[N+](=O)[O-])ccc1O | 57.9%
4 | Cn1cc(-c2nc(-c3c[nH]c4ncccc34)cs2)c2cc(Cl)ccc21 | -3.54% (active)
5 | CC1c2ccccc2N(S(=O)(=O)c2ccccc2)C1C (stereo not given) | 37.9%
6 | CC1(C)NCCC[C@]2(C)[C@H]3CC=C4[C@@H]5C[C@@](C)(CO)CC[C@]5(C)CC[C@@]4(C)[C@]3(C)CC[C@@H]12 | 67.6%
7 | O=C(N/N=C\c1ccccc1S(=O)(=O)O)N/N=C/c1ccccc1S(=O)(=O)O | 101%
8 | COc1c(C(NC(=O)c2ccccc2)c2sccc2C)cc(Cl)c2cccnc12 (stereo not given) | 102%
9 | CCOC(=O)c1cc(C(=O)c2ccc(Cl)cc2)n2ccc(-c3cc[n+](CC(=O)c4ccc(OC)cc4)cc3)cc12 | 70.7%
10 | O=C1CCCC=CC[C@H]2C=C(Cl)C(=O)C2=CC[C@H](CCCCC(F)(F)F)OC(=O)CCCC=CC[C@H]2C=C(Cl)C(=O)C2=CC[C@H](CCCCC(F)(F)F)OC(=O)CCCC=CC[C@H]2C=C(Cl)C(=O)C2=CC[C@H](CCCCC(F)(F)F)O1 | 59.9% [6.25 µM]
11 | NC(N)=NCCCCCNc1noc(Cc2c[nH]c3cc(Br)ccc23)n1 | 1.76% (active)
12 | CC(C)=CCC[C@](C)(O)[C@H]1CC[C@]2(C)[C@@H]1CC[C@@H]1[C@@]3(C)CC[C@H](N)C(C)(C)[C@@H]3CC[C@]12C | 62%
13 | CN(C)c1ccc(/C=C2\C=C(c3ccccc3)N(CCc3ccccc3)C2=O)cc1 | 98.2%
14 | CSC1=NCCCC1 | 102%
15 | O=C(Nc1ccc(Cl)cc1F)c1cc(I)ccc1O | 41.4%
16 | O=[N+]([O-])c1ccccc1C(O)Cc1ccc2ccccc2n1 (stereo not given) | 79.7%
17 | C#CCNC(=O)CC[C@@H](C)[C@H]1CC[C@H]2[C@@H]3CC[C@@H]4CC(=O)CC[C@]4(C)[C@H]3CC[C@]12C | -19.7% [100 µM] (active)
18 | CCOC(=O)N(O)c1ccc(/C=C/c2ccccc2)cc1 | -59.5% (active) and -52.6% (active)
19 | C/C(=N/N=C(N)N)c1ccc(Cl)cc1 | 95.7%
20 | CCCC(=O)Nc1ccccc1C(=O)O | 106%

Row | Structure (SMILES) | growth
21 | CCOS(=O)(=O)c1ccc([N+](=O)[O-])cc1 | 119%
22 | O=C1C(Cl)=C(Nc2cccc3cc4ccccc4nc23)C(=O)c2ccccc21 | 40.9%
23 | COc1ccc(NC(=O)c2cc3ccccc3nc2Nc2cc(OC)c(OC)c(OC)c2)cc1 | 75.2%
24 | Oc1c(C(Nc2cccc3ccccc23)c2ccccc2)ccc2cccnc12 (stereo not given) | 26.7%
25 | CC(=O)C1CCC(C)=CC1=O (stereo not given) | 116%
26 | Cc1[nH]c2ccccc2c1/C=N/Nc1ncnc2sc3c(c12)CCN(CC(=O)OC(C)(C)C)C3 | 47.5%
27 | c1cc(NCCc2ccncc2)nc(-n2cnc3ccccc32)c1 | 95%
28 | NC(=S)N/N=C(\c1ccc(Br)cc1)C1CC1 | 20% and 19%
29 | CC1(C)CC[C@]2(CO)CC[C@]3(C)[C@](O)([C@H](O)C[C@@H]4[C@@]5(C)CCCNC(C)(C)[C@@H]5CC[C@]43C)[C@@H]2C1 | 81.3%
30 | Clc1cc(Br)ccc1-c1ccc(CNCC2CCNCC2)o1 | 21.2%
31 | O=C1c2ccccc2NC(c2cn(-c3ccccc3)nc2-c2cccnc2)N1Cc1ccccc1 (stereo not given) | 102%
32 | O=C(O)c1ccc(NC(=O)c2ccc(-c3cccc([N+](=O)[O-])c3)o2)cc1 | 99.8%
33 | COc1ccc(OC)c(NCC(=O)n2nc(/C=C\c3ccc(O)c(OC)c3)cc2/C=C\c2ccc(O)c(OC)c2)c1 | 12.1%
34 | O=C(Oc1cccc2cccnc12)c1ccccc1 | 71.7% and 93.1%
35 | Cn1cc(-c2nc(-c3c[nH]c4ccncc34)cs2)c2cc(Br)ccc21 | -71.8% (active)
36 | CC(=O)OC1CC2C(C)(C)CCC[C@]2(C)C2=C1C(O)=C(C(C)C)C(=O)C2=O (stereo not given in full) | -49.5% (active)
37 | Cc1ccc(-c2nc(/C=C3/C(=O)N(C)c4ccc(F)cc43)c3ccccn23)cc1 | 101%
38 | CCOC(=O)c1ccc(NC(=O)N2CC(C)OC(C)C2)cc1 (stereo not given) | 91.7%
39 | Cc1n[nH]c2ccc(Br)cc2c1=O | 99.9%
40 | CNC(=O)c1cc(Oc2ccc(NC(=O)Nc3ccc(Cl)c(SC)c3)c(F)c2)ccn1 | 13.6%
